In PubChem BioAssay (EPA / NIEHS):
Records with an inconclusive call do not appear. The source made the active and inactive calls. Rule for the calls, unless noted: active = hit-call score of the fitted dose curve at least 0.9, where 1 is the maximum; inactive = score below 0.9.

Columns and labels:
[1] = CCTE_Mundy_HCI_Cortical_Synap_Neur_Matur_NeuriteSpotCountPerNeuron: CCTE's Synaptogenesis and Neurite Maturation Assay in rat cortical cells for Neurite Spot Count per Neuron Count, Mundy Lab (AID 2284215)
In short: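 Developing rat cortical neurons, with glia suppressed by AraC, are exposed to chemicals from DIV 7 to DIV 12. Automated fluorescence imaging of MAP2-labelled neurites and synaptophysin puncta yields a count per neuron, normalised against DMSO wells.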

[2] = CCTE_Mundy_HCI_Cortical_Synap_Neur_Matur_SynapseCount: CCTE's Synaptogenesis and Neurite Maturation Assay in rat cortical cells for Synapse Count, Mundy Lab (AID 2284218)
In short: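 Read-out: synapse number per neuron, automated high-content imaging of fixed cells immunostained for MAP2 and synaptophysin plus Hoechst nuclei. Rat primary cortical cultures, AraC at DIV 5, chemical dosing DIV 7–12. Positive-direction fit relative to DMSO.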

[3] = CCTE_Mundy_HCI_hN2_NOG_NeuriteCount: CCTE's Neurite Outgrowth Assay in human hN2 cells for Neurite Count, Mundy Lab (AID 2284219; active = hit-call score of the fitted dose curve at least 0.9, where 1 is the maximum)
In short: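 In this morphology assay, hNP1-derived neurons received test chemical 2 h post-plating and were fixed two days later in warm paraformaldehyde/sucrose containing Hoechst 33342. Neurites, labelled by rabbit anti-βIII-tubulin (1:800) and Alexa Fluor-488 (1:500), were counted automatically.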

[4] = CCTE_Mundy_HCI_hN2_NOG_NeuronCount: CCTE's Neurite Outgrowth Assay in human hN2 cells for Neuron Count, Mundy Lab (AID 2284221; active = hit-call score of the fitted dose curve at least 0.9, where 1 is the maximum)
In short: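 Read-out is the number of betaIII-tubulin-positive neurons imaged by automated high-content analysis, with DMSO as negative control.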

[5] = CCTE_Mundy_HCI_Cortical_Synap_Neur_Matur_NeuriteCount: CCTE's Synaptogenesis and Neurite Maturation Assay in rat cortical cells for Neurite Count, Mundy Lab (AID 2284222);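 note: exposure from day 7 to day 12 in vitro with readout at day 12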
In short: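 Primary rat cortical cells were plated, treated with AraC at DIV 5, then exposed to chemicals from DIV 7 through DIV 12. After fixation and immunostaining for MAP2 and synaptophysin, imaging quantified neurites, with DMSO as the negative control.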

[6] = CCTE_Mundy_HCI_Cortical_Synap_Neur_Matur_CellBodySpotCount: CCTE's Synaptogenesis and Neurite Maturation Assay in rat cortical cells for Cell Body Spot Count, Mundy Lab (AID 2284223)
In short: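 Chemicals were applied to AraC-treated rat primary cortical cells at DIV 7 and measured at DIV 12. Fixed cells were labelled for MAP2, synaptophysin and nuclei, and high-content imaging gave cell body synaptophysin spot counts per neuron relative to DMSO.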

[7] = CCTE_Mundy_HCI_Cortical_NOG_BPCount: CCTE's Neurite Outgrowth Assay in rat cortical cells for Branch Point Count, Mundy Lab (AID 2284237)
In short: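 Measured 50.33 h after dosing, this morphology endpoint uses rat primary cortical cultures labelled for betaIII-tubulin. Branch points are quantified by high-content imaging, with DMSO as negative control and baseline.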

[8] = CCTE_Mundy_HCI_hNP1_Casp3_7: CCTE's Caspase-Glo 3/7 Assay in human neuroprogenitor cells for Apoptosis, Mundy Lab (AID 2284240)
In short: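 Luminescent caspase-3/7 readout, 26.5 h post-dose, in human neural progenitor cells from WA09 embryonic stem cells. Cells grew 40–44 h at 37 °C, 5% CO2 before chemical addition. Activity analysed as signal increase over DMSO baseline.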

[9] = CCTE_Mundy_HCI_hNP1_CellTiter: CCTE's Cell Titer-Glo 2 Assay in human neuroprogenitor cells for Viability, Mundy Lab (AID 2284241; active = hit-call score of the fitted dose curve at least 0.9, where 1 is the maximum)
In short: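 Viability read as luminescent ATP content (CellTiter-Glo, 30 min room temperature) twenty-four hours after dosing, relative to DMSO. Cells: WA09-derived hNP1 neuroprogenitors on poly-L-ornithine/laminin, plated 40 to 44 hours before chemical.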

[10] = CCTE_Mundy_HCI_Cortical_Synap_Neur_Matur_NeuronCount: CCTE's Synaptogenesis and Neurite Maturation Assay in rat cortical cells for Neuron Count, Mundy Lab (AID 2284242; active = hit-call score of the fitted dose curve at least 0.9, where 1 is the maximum)
In short: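 Rat cortical cultures; AraC DIV 5; chemical dosing + media change DIV 7 to DIV 12 (288.33 h readout). Fix, Hoechst, anti-MAP2/anti-synaptophysin immunostain; HCI neuron count vs DMSO baseline.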

[11] = IUF_NPC2c_oligodendrocyte_migration_120hr: Leibniz Research Institute for Environmental Medicine (IUF) 120-hour Neural Progenitor Cell Migration Assay for Oligodendrocyte Migration (NPC2c) (AID 2284297);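 note: O4-positive oligodendrocyte migration distance divided by radial glia migration distance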
In short: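 Using fetal brain neural progenitor spheres differentiating in N2 medium at 37C, compounds were present for 120 h. Oligodendrocyte migration distance, normalized to radial glia migration, was measured from imaged O4 staining.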

[12] = IUF_NPC2a_radial_glia_migration_120hr: Leibniz Research Institute for Environmental Medicine (IUF) 120-hour Neural Progenitor Cell Migration Assay for Radial Glia Migration (NPC2a) (AID 2284298)
In short: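 Exposure of 0.3 mm primary hNPC spheres runs day 0 to 120 h with a half-volume medium change at day 3. Fixed cells get Hoechst staining; high-content analysis of nuclear positions yields radial glia migration distance per well, compared against DMSO controls.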

[13] = IUF_NPC2a_radial_glia_migration_72hr: Leibniz Research Institute for Environmental Medicine (IUF) 72-hour Neural Progenitor Cell Migration Assay for Radial Glia Migration (NPC2a) (AID 2284299)
In short: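 Readout: mean of four manual brightfield measurements of radial glia migration distance (um) at 72 h. hNPC spheres (0.3 mm) exposed to 7 compound concentrations plus solvent control on PDL/laminin, 37C, 5% CO2; activity fitted relative to DMSO.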

[14] = IUF_NPC2b_neuronal_migration_120hr: Leibniz Research Institute for Environmental Medicine (IUF) 120-hour Neural Progenitor Cell Migration Assay for Neuron Migration (NPC2b) (AID 2284300)
In short: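 Fetal human NPC spheres migrate on PDL/laminin during 120 h compound treatment; neuronal migration distance, glia-normalized, scored versus DMSO control.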

[15] = IUF_NPC3_neuronal_differentiation_120hr: Leibniz Research Institute for Environmental Medicine (IUF) 120-hour Neuronal Differentiation Assay (NPC3) (AID 2284301)
In short: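 hNPC spheres, PDL/laminin, DMEM/F12 3:1 + 1% N2, 37C, 5% CO2; 7 concentrations + solvent control, 5 d exposure, half-change day 3. Fix 120 h; TUBB3/Hoechst ICC, CNN neuron calling; % neurons vs nuclei, DMSO-normalized.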

[16] = IUF_NPC4_neurite_length_120hr: Leibniz Research Institute for Environmental Medicine (IUF) 120-hour Neuronal Morphology Assay for Neurite Length (NPC4) (AID 2284302)
In short: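 hNPC spheres (0.3 mm, fetal brain GW 16-19) on PDL/laminin, DMEM:F12 3:1 + 1% N2, 37C 5% CO2; 7 concs + solvent control, day 0-5, half medium change d3; fix 120 h, TUBB3 ICC, mean neurite length um vs DMSO.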

[17] = IUF_NPC4_neurite_area_120hr: Leibniz Research Institute for Environmental Medicine (IUF) 120-hour Neuronal Morphology Assay for Neurite Area (NPC4) (AID 2284305; active = hit-call score of the fitted dose curve at least 0.9, where 1 is the maximum)
In short: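 hNPC spheres on PDL/laminin, N2 medium, 37C/5% CO2; dosed day 0, half-medium refresh day 3; fixed 120 h; TUBB3/Hoechst ICC, high-content imaging; neurite area = mean pixels per neuron (nuclei excluded); DMSO baseline, max 0.1%.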

[18] = IUF_NPC2-5_cytotoxicity_72hr: Cytotoxicity Assessment at 72 hours in the Leibniz Research Institute for Environmental Medicine (IUF) Neural Progenitor Cell Migration and Differentiation Assay for Cytotoxicity (NPC2-5) (AID 2284306; active = hit-call score of the fitted dose curve at least 0.9, where 1 is the maximum;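 note: LDH release into supernatant measured by resorufin fluorescence marking membrane damage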)
In short: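 hNPC spheres (0.3 mm), PDL/laminin, DMEM/F12 3:1 + 1% N2; cpd from d0, 7 concs + SC, DMSO max 0.1%; half-medium refresh d3. Readout: supernatant LDH via resorufin fluorescence (RFU), 72 h; gain-of-signal fit.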

[19] = IUF_NPC2-5_cytotoxicity_120hr: Cytotoxicity Assessment at 120 hours in the Leibniz Research Institute for Environmental Medicine (IUF) Neural Progenitor Cell Migration and Differentiation Assay (NPC2-5) (AID 2284307; active = hit-call score of the fitted dose curve at least 0.9, where 1 is the maximum)
In short: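 Membrane-integrity loss is quantified by LDH in supernatant after five days of exposure of migrating, differentiating human fetal NPC spheres; seven serially diluted concentrations are tested with DMSO kept at or below 0.1%.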

[20] = IUF_NPC2-5_cell_number_120hr: Cell Number Assessment at 120 hours in the Leibniz Research Institute for Environmental Medicine (IUF) Neural Progenitor Cell Migration and Differentiation Assay (NPC2-5) (AID 2284308);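 note: count of Hoechst-stained nuclei in migration zone around plated human neural progenitor spheres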
In short: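 Seven-point serial dilutions plus solvent control were applied to plated 0.3 mm hNPC spheres at differentiation start, with medium half-replaced at day 3. Nuclei positive for Hoechst in the migration zone were enumerated at 120 h.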

[21] = IUF_NPC2-5_viability_120hr: Viability Assessment at 120 hours in the Leibniz Research Institute for Environmental Medicine (IUF) Neural Progenitor Cell Migration and Differentiation Assay (NPC2-5) (AID 2284312)
In short: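 Human fetal neural progenitor spheres (0.3 mm) plated on poly-D-lysine/laminin in N2 differentiation medium, exposed 120 h with half-medium refresh at day 3. Viability by alamar blue resazurin fluorescence; 7 concentrations, DMSO max 0.1%.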

Measured: outcome

F
inactive: all assays above
